# Measured values reported in ChEMBL document CHEMBL3988442, “University of Dundee, Small-Polar-MMV Screening Library” (2021).
# Hit rate of the full screen: of about 48,000 compounds, about 13,000 (27%) showed an effect of 50% or more. The list shows a part of the results.
# Tested on: Wolbachia pipientis
# Test: Anti-Wolbachia Cell-Based Screen
# Type: functional
# Set-up: scale not given: in the data most compounds retested in dose-response had high values
# Conditions: 5 µM
row,Compound,Percent Effect
1,NCc1cccc(-c2cccnc2C(=O)NCCN2CCCC2)c1,177.6%
2,Cc1cccc(=O)n1CCCNc1nc(N(C)C)nc2c1CCNC2,32.54%
3,O=C(c1cncs1)N1CCC(c2cnccn2)CC1,100.4%
4,CS(=O)(=O)c1ccc(NC(=O)N2C[C@H](O)[C@@H](N3CCOCC3)C2)cc1,-0.5097%
5,Cn1nc(C2CN(C(=O)c3cccnc3)C2)c2nccnc21,106.4%
6,CC(C)C(=O)N1CCCC2(C1)CN(c1nncs1)CCO2.O=C(O)C(F)(F)F (stereo not given),94.93%
7,CCc1nnc(CN(C)Cc2nc(-c3ccccc3Cl)oc2C)o1,-2.214%
8,Cc1ccc(CCNC(=O)c2cccnc2)o1,-1.027%
9,NC(=O)COc1ccc(C(=O)N2CCCC(n3ccnc3)C2)cc1 (stereo not given),96.26%
10,CO[C@@H]1CC[C@H]2[C@H]1OCCN2C(=O)C1=CCCC1,4.441%
11,Cn1cc(CNC(=O)Nc2ccc(S(=O)(=O)C(F)F)cc2)cn1,-23.54%
12,Cc1cc(CN2CCN(C(=O)NC(C)Cn3ccnc3)CC2)no1 (stereo not given),-2.401%
13,CN(C)c1nc(CNC(=O)Nc2cccc([S+](C)[O-])c2)cs1 (stereo not given),95.39%
14,CN(C)c1cccc(C2CCCN2CCCN2CCOC2=O)c1 (stereo not given),-17.44%
15,COc1ccc(OC)c(C2CCN(Cc3nc(C)n4ccccc34)C2)c1 (stereo not given),11.21%
16,CC(C)CNC[C@H]1COCc2nc3cccnc3n21,-3.474%
17,CC(NC(=O)CCNC(=O)c1ccoc1)c1ccccc1 (stereo not given),-1.423%
18,NC(=O)c1ccc(-n2ccnc2C2CC2)cc1N1CCCC1,30.18%
19,COc1cc(C)nc(N2CCN(C(=O)CCc3cscn3)CC2)n1,-12.29%
20,Cc1ccc(S(C)(=O)=O)cc1C(=O)NS(=O)(=O)c1cccs1,20%
21,CCCN1CCC2(C1)c1ccccc1S(=O)(=O)N2C.O=C(O)C(F)(F)F (stereo not given),-10.43%
22,Cc1cc(C2CCCN2C(=O)NCc2cccnc2)on1 (stereo not given),-8.527%
23,COC(=O)c1ccc(Cl)c(NS(=O)(=O)c2cn(C)cn2)c1,1.86%
24,Cl.O=C(NCCn1nc(C2CCNC2)c2cccnc21)C1CCC1 (stereo not given),119.3%
25,O=C(O)C(F)(F)F.O=C(c1cnccn1)N1CCC(F)(F)C2(CCN(c3ccccn3)C2)C1 (stereo not given),-12.88%
26,Cn1cc(CN2CCOC(CCNC(=O)c3ccsc3)C2)cn1 (stereo not given),-1.141%
27,COc1ccc(F)cc1S(=O)(=O)N1CCN(CCn2ccnc2)CC1,123.5%

row,Compound,Percent Effect
1,Cc1ccc(-n2nnc(C(=O)NCC(F)(F)F)c2C2CC2)cc1,125.2%
2,COCC(O)CN(C)c1ccnc2cc(Br)ccc12 (stereo not given),92.3%
3,O=C(Cn1nc(C(F)(F)F)c(Br)c1C1CC1)N1CCOCC1,103.1%
4,CCOc1ccccc1NC(=O)CN(C)Cc1ccccc1Cl,6.554%
5,O=C(CCNC1(c2nccs2)CCCC1)N1CCOCC1,-14.98%
6,CC(C)(C)N1CC(C(=O)N2CCN(CCn3cccc3)CC2)CC1=O (stereo not given),-2.783%
7,CC(C)(C)[S+]([O-])CCNC(=O)c1csc(NC2CC2)n1 (stereo not given),7.627%
8,CCc1noc(C)c1C(=O)N1CCCC1Cn1cc(C)cn1 (stereo not given),5.124%
9,O=C(Nc1cn[nH]c1)c1ccc(O)nc1,-8.814%
10,CC(NCc1cnc(C2CCC2)s1)c1cccc(-n2ccnc2)c1 (stereo not given),-10.94%
11,O=C(O)C(F)(F)F.O=S(=O)(NCC1OCCc2cn(CC3CCOCC3)nc21)C1CC1 (stereo not given),-11.9%
12,Nc1ncc(-c2ccc(F)cc2)c(C2CCCNC2)n1 (stereo not given),107.7%
13,Cc1csc2ncc(-c3ccnc(N4CCCC4)n3)c(=O)n12,95.07%
14,COC(=O)c1cccc(S(=O)(=O)NC(=O)COC2CCCC2)c1,86.25%
15,Cc1ccoc1C(=O)N1CCNCC1C(=O)NCc1ccncc1 (stereo not given),-11.73%
16,CC(C)Oc1nnc(SCC(=O)NCC(=O)N2CCCC2)s1,11.98%
17,CN(C)c1cc2c(nn1)CCN(C(=O)c1cc3ccccc3[nH]c1=O)C2,4.124%
18,Cn1ncc2c1C(COCC1CC1)CN(S(C)(=O)=O)C2 (stereo not given),3.209%
19,CN(C)c1ncc(-c2cccc(C(N)=O)c2)c(C2CNCCO2)n1.Cl (stereo not given),103.6%
20,CCN1CCCCC1C(=O)N1CCC(OC2CCCC2)CC1 (stereo not given),102.5%
21,CN(C)C(=O)CN1CCO[C@H]2CN(Cc3cccc(F)c3)C[C@H]21,99.44%
22,O=C(c1ccccn1)N1CCc2ncnc(N3CCOCC3)c2CC1,-1.06%
23,CCc1cc(N(C)Cc2ncc[nH]2)nc(N2CCOCC2)n1,-9.08%
24,Cc1nccn1Cc1cccc(CNC(=O)c2ccn(C)c(=O)c2)c1,4.832%
25,Cc1ccc(NC2(C(=O)NCCCN)CCCC2)cc1,-6.352%
26,CCOc1ccccc1-c1noc(CN2CCN(CCOC)CC2)n1,9.475%
27,Cc1oncc1C(=O)N1CC2CC1(C(=O)NCc1ccco1)C2,-19.28%

row,Compound,Percent Effect
1,Cc1cc(Cc2ccccc2C)cc(C2CCCNC2)n1 (stereo not given),111.5%
2,CCCc1cc(C(=O)Nc2nc(SC)ns2)n(C)n1,129.6%
3,CN(CCCNC(=O)NCc1ccncc1)CC(F)(F)F,-10.78%
4,Cc1nc(C)n(CC2CN(CCc3ccncc3)CCO2)n1 (stereo not given),-6.873%
5,C[C@@H]1CN(C(=O)Cc2ccsc2)C[C@]12CCN(CCN(C)C)C2=O,171.4%
6,COc1ccc(SC(C)C(=O)N2CCC(C(N)=O)CC2)cc1 (stereo not given),-1.042%
7,CCCC(NC(=O)c1cc(C)ccc1C)c1nnn[nH]1 (stereo not given),-4.44%
8,Cc1cccnc1CNC[C@H]1Cn2cc(-c3ccccc3)nc2CO1,6.747%
9,Cl.Cl.Cn1cnc2c(-c3cccnc3)nc(C3CCNCC3)cc21,-57.7%
10,Cl.Cl.FC(F)(F)c1cccc(-c2c[nH]c(C3CCCN3)n2)c1 (stereo not given),-28.55%
11,Cc1ncc(Cl)c(C(=O)N2CC(=O)N(C)c3ccccc32)n1,-4.054%
12,NCCO[C@H]1C[C@@H](O)C12CCN(Cc1c(F)cccc1F)CC2,-12.61%
13,O=C1CC[C@H]2CN(c3ncc(F)cn3)CC[C@H]2N1CCc1ccccc1,-8.563%
14,CN1CCN(S(=O)(=O)c2ncn(C)c2Cl)CC1,8.331%
15,CCNC(=O)NC(=O)C(C)Nc1ccccc1OCCOC (stereo not given),1.487%
16,CCS(=O)(=O)N1CCC2(CC1)CC[C@@]1(C(=O)N(C)C)CN(C(C)=O)C[C@@H]21,-13.65%
17,CCC(=O)N1CCC(Cc2cc(Nc3ncccn3)ncn2)CC1,93.47%
18,CCc1nc(CC)n(CC(=O)N(CC)CC)n1,-1.582%
19,Cc1cc(C(=O)NC2CCN(C(=O)Nc3cccnc3)CC2)c(C)o1,20.93%
20,CCN(Cc1nccn1C)C(=O)c1ccc(NCc2ccccc2)nc1,-22.31%
21,Cc1cc(CNC(=O)NC(C)c2ccc(N3CCOCC3)cc2)no1 (stereo not given),1.457%
22,O=C(N[C@@H]1CNCCC[C@H]1O)c1ccc(OCCN2CCCC2)cc1,0.07573%
23,O=C(CC(F)(F)F)N1CCc2[nH]nc(-c3ccc4c(c3)OCO4)c2C1,-1.74%
24,Cc1ccc(-c2cnc(CCC(=O)NCCN3CCOCC3)o2)cc1C,7.661%
25,O=C(NC1CCCC1)[C@@H]1C[C@@H]2CCN(Cc3ccoc3)C[C@H]2O1.O=C(O)C(F)(F)F,111.5%
26,CC(C)c1nnc2n1CCN(C(=O)c1cccc(OCC(N)=O)c1)C2,-10.94%
27,O=C(NC1CCNC1)C1(N2CCCCC2)Cc2ccccc2C1 (stereo not given),108.7%

row,Compound,Percent Effect
1,CC(C)(C)OC(=O)N1CCCN1C(=O)c1cccc2cc[nH]c12,-15.66%
2,Cc1n[nH]c(C)c1S(=O)(=O)N1CCC(Oc2ccccc2F)CC1,121.8%
3,O=C(NCCc1ccccc1)N1CCC(C2OCCO2)CC1,12.73%
4,COCCN(Cc1cccs1)C(=O)c1ccc(=O)n(C)c1,-19.51%
5,O=C(CNC(=O)c1cc(Cl)ccn1)Nc1nccs1,-9.837%
6,Cc1noc(C)c1CN1CCC2(CC1)NC(=O)CC2c1ccccc1.O=C(O)C(F)(F)F (stereo not given),92.37%
7,CCOCC1CN(C(=O)[C@H]2CCCO2)Cc2nnn(CC3CC3)c21 (stereo not given in full),0.1287%
8,CCN1Cc2ccccc2N(C(=O)C2CCC2)CCC1=O,94.47%
9,CC(C)c1nc(CCN(C)C(=O)C2COc3ccccc3C2)no1 (stereo not given),-22.02%
10,CC(C)=CCC/C(C)=C/CC(C)(C)CNCc1ccco1,-15.73%
11,CCOc1cc(C(=O)N2CCCC(c3nc(C)c(C)s3)C2)ccn1 (stereo not given),118.9%
12,Cc1nc2c(NCC(C)N(C)c3ccccc3)ncnc2o1 (stereo not given),-36.58%
13,CCc1c(NCc2ccc(F)cc2)cnn1CC(C)C,0.9512%
14,Cc1cnccc1-c1cnn(CCNC(=O)C(C)(C)C)c1C1CC1.Cl,128.5%
15,CSc1ccccc1C(=O)NCc1cc2n(n1)CCCN(CC(C)C)C2,-7.136%
16,CNS(=O)(=O)Cc1ccc(CNc2ccc(C#N)cn2)cc1,0.03552%
17,O=C(C1=CCCC1)N1CCO[C@H]2[C@@H](OCC3CC3)CC[C@@H]21,-8.51%
18,C[C@@H]1CN(C(=O)CCN2CCCC2)CC[C@@]1(O)C1CCC1,-5.805%
19,CN1CCN(C(=O)Cc2ccsc2)Cc2cccnc21.O=C(O)C(F)(F)F,-3.335%
20,CC(C)c1cc(N2CCN(c3ccc(O)cc3)CC2)n2nccc2n1,-10.08%
21,CN1CCCC1c1cccc(Cc2ccccc2F)n1 (stereo not given),-8.343%
22,CN1CCC(c2nnc(CN3CCC(O)CC3)n2C)CC1,-6.188%
23,CCc1ncc2c(n1)CN(CC(=O)NCCOc1ccccc1)CC2,-2.298%
24,CSCCCN1CCCC1c1noc(C)n1 (stereo not given),-3.652%
